Assay results taken from PubChem BioAssay.

Biological target: Follistatin (Homo sapiens) (UniProt P19883)
Test: FST protein binding to printed compounds – biochemical, small-molecule microarray, 635/667 nm fluorescence, primary screen (AID 1132)
Conditions: 635 nm fluorescence, higher = more signal

Chain of Follistatin (Homo sapiens) (P19883 whole entry, looked up): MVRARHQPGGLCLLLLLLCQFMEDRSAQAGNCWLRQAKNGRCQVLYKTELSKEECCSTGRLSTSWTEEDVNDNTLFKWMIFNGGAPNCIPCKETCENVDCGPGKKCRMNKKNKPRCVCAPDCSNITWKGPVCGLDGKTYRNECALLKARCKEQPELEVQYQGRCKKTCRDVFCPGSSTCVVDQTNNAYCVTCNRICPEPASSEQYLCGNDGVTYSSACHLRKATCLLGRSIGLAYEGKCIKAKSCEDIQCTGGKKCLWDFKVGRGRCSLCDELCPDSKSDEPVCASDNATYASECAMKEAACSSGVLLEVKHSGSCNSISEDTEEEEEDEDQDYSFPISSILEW

| Structure (SMILES) | composite z-score |
| --- | --- |
| COCCOC(=O)N1C(=O)[C@@]2(c3ccccc31)[C@H](c1ccc(O)cc1)N1[C@H](c3ccccc3)[C@H](c3ccccc3)OC(=O)[C@H]1[C@@H]2C(=O)Nc1nc2ccccc2s1 | 0.695 |
| C=CCOC(=O)[C@H]1[C@@H]2C(=O)O[C@@H](c3ccccc3)[C@@H](c3ccccc3)N2[C@@H](c2ccc(OCCOC(=O)[C@H]3C[C@H]4C(=O)N[C@@H](CCCCN(C)C)C(=O)N4[C@H]3c3ccc(O)cc3)cc2)[C@]12C(=O)Nc1ccc(I)cc12 | 1.34 |
| NC(=O)[C@@H]1[C@H]2C(=O)O[C@H](c3ccccc3)[C@H](c3ccccc3)N2[C@H](c2ccc(O)cc2)[C@@]12C(=O)Nc1ccccc12 | -0.5 |
| CC(C)C[C@@H]1NC(=O)[C@H](C(C)C)NC(=O)[C@@]23C(=O)N[C@@H](Cc4ccccc4)C2[C@H](C)[C@@]2(C)O[C@H]2C3/C=C/CC/C=C/CNC1=O (stereo partly specified) | 1.29 |
| COC(=O)C(CC#Cc1ccc2c(c1)[C@]1(C(=O)N2)[C@H](c2ccc(OCCO)cc2)N2[C@H](c3ccccc3)[C@H](c3ccccc3)OC(=O)[C@H]2[C@@H]1C(=O)Nc1nc2ccccc2s1)C(=O)OC | 0.989 |
| O=C1NC(=O)C2C1C=CC(C(O)c1cc(C(F)(F)F)cc(C(F)(F)F)c1)N2Nc1ccccn1 (stereo unspecified) | 0.89 |
| Cc1ccc(S[C@]2(C(=O)NCCCN(C)C)CC(=O)N(Cc3cc(C(F)(F)F)cc(C(F)(F)F)c3)[C@@H]2c2ccc(CO)cc2I)cc1 | -0.816 |
| C=C(C(=O)CC[C@@H](OC(=O)c1cccnc1)c1ccccc1OCCO)C(C)C | 0.719 |
| COc1cc(NN2C(C(O)c3ccco3)C=CC3C(=O)N(c4ccccc4)C(=O)C32)cc(OC)c1OC (stereo unspecified) | 0.363 |
| COC(=O)[C@@]1(Cc2ccc(OC)cc2)[C@H]2c3cc(C(=O)N(C)C)n(CCc4ccccn4)c3C[C@H]2CN1C(=O)c1ccccc1 | 0.0679 |
| O=C(NC1CC1)[C@@H]1c2ccccc2C(=O)N(Cc2ccccc2Cl)[C@H]1c1ccc(CO)cc1 | 1.33 |
| COC(=O)[C@@]1(Cc2ccc(F)cc2)[C@H]2c3cc(C(=O)N(C)C)n(Cc4ccccc4)c3C[C@H]2CN1C(=O)c1ccccc1 | 0.787 |
| O=C1C2C=CC(C(O)CCc3ccccc3)N(Nc3ccccc3F)C2C(=O)N1c1ccccc1 (stereo unspecified) | 1.25 |
| C=C[C@H](CO[Si](CC)(CC)CC)N(Cc1ccc(OC(C)=O)c(OC)c1)S(=O)(=O)c1ccc(Br)cc1 | 1.28 |
| O=C1O[C@@H](c2ccccc2)[C@@H](c2ccccc2)N2[C@@H](c3ccccc3OCCO)[C@]3(C(=O)Nc4ccc(C#CC5=CCCCC5)cc43)[C@@H](C(=O)N3CCCCCCC3)[C@H]12 | 1.48 |
| CCOC(=O)[C@H]1C/C=C/C[C@H](C(=O)OCC)C(=O)O[C@H]2[C@@H](OC)O[C@H](CO)[C@@H](OC(=O)c3c(OC)cccc3OC)[C@@H]2OC1=O | 0.706 |
| CCC(CC)C(O)C1C=CC2C(=O)NC(=O)C2N1Nc1ccc(Cl)cc1Cl (stereo unspecified) | 1.14 |
| CCOC(=O)C[C@H]1[C@H](OC(=O)c2ccc(C(=O)c3ccccc3)cc2)[C@@H](NC(=O)c2ccc3ccccc3c2)c2cc(OCCCO)ccc2N1C(=O)Cc1ccc(OC)cc1 | 0.288 |
| COC(=O)[C@@]1(CCC(=O)OC(C)(C)C)N=C(c2ccc(OCCCO)cc2)O[C@H]1c1ccccc1N=[N+]=[N-] | 1.24 |
| COC(=O)[C@@]1(Cc2ccc(OC)cc2)[C@H]2c3cc(C(=O)N(C)C)n(Cc4ccccn4)c3C[C@H]2CN1C(=O)c1ccccc1 | -0.363 |
| CCCC[C@@H]1C[C@H]1[C@@H](NC(=O)c1ccccc1)c1ccc(C(=O)OC)cc1 | -0.676 |
| CCCCCCc1nc(-c2ccc(OC)nc2)cc2c1[Si](C(C)C)(C(C)C)O[C@H]2c1ccccc1 | 0.885 |
| COC(=O)C(CC#Cc1ccc2c(c1)[C@]1(C(=O)N2)[C@H](C(=O)Nc2nc3ccccc3s2)[C@H]2C(=O)O[C@H](c3ccccc3)[C@H](c3ccccc3)N2[C@@H]1c1ccccc1OCCO)C(=O)OC | 0.931 |
| CN(C)C(=O)[C@@]1(CCS(=O)(=O)c2ccccc2)COC(c2ccc(OCCCO)cc2)=N1 | 0.66 |
| COc1ccc(C#Cc2ccc3c(c2)[C@]2(C(=O)N3)[C@H](C(=O)Nc3nc4ccccc4s3)[C@H]3C(=O)O[C@H](c4ccccc4)[C@H](c4ccccc4)N3[C@@H]2c2ccc(O)cc2)cc1 | 1.38 |
| C=C(CC1([C@@H](NP(=O)(c2ccccc2)c2ccccc2)[C@H]2C[C@@H]2CCCC)CC1)c1ccccc1 | 0.132 |
